From PubChem BioAssay
Rab9 prom act = qHTS Assay for Rab9 Promoter Activators | Huh7 Rab9 promoter-luciferase reporter, luminescence, 24 h | Potency, µM (titrated, usually from 9.22 µM), hits mostly activators | hit rate 2.8% among 320,000 | AID 485297, 2010; also: nearly all actives have a fitted effect of over 60% in size
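Luminescence from Amplite-detected luciferase (10 minutes, ambient) reports Rab9 promoter activation. Before that, stable Rab9-luciferase Huh7 cells (1500/well, reduced-serum OP-MEM I plus 10% FBS) were exposed to compound for 24 hours at 37C.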
Luc counter = Counterscreen for Luciferase (Kinase-Glo TM) Inhibition; Potency, µM (highest dose often 38.3 µM), usual class: inhibitors; Kinase-Glo luciferase, ATP luminescence, 8 min; Luciferin 4-monooxygenase (Photuris pensylvanica), Q27757; AID 1379, 2008; hit rate 0.28% among 200,000; also: nearly all actives have a fitted effect of over 60% in size
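Substrate mix (final 50 mM imidazole pH 7.2, 50 mM KCl, 7 mM MgCl2, 10 uM ATP, 0.01% Tween 20, 0.05% BSA) plus pin-tool compound, then Kinase-Glo detection mix; 8 min ambient, luminescence read.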
FLuc counter = qHTS profiling assay for firefly luciferase inhibitor/activator using purifed enzyme and Km concentrations of substrates (counterscreen for miR-21 project). Luciferin 4-monooxygenase (Photinus pyralis), P08659. purified FLuc, Km substrates, luminescence inhibition. AID 588342, 2011. hit rate 6.9% among 360,000. Potency, µM (series often up to 57.5 µM), actives largely listed as inhibitors; also: nearly all actives have a fitted effect of over 55% in size
Target sequence (P08659 whole entry, looked up): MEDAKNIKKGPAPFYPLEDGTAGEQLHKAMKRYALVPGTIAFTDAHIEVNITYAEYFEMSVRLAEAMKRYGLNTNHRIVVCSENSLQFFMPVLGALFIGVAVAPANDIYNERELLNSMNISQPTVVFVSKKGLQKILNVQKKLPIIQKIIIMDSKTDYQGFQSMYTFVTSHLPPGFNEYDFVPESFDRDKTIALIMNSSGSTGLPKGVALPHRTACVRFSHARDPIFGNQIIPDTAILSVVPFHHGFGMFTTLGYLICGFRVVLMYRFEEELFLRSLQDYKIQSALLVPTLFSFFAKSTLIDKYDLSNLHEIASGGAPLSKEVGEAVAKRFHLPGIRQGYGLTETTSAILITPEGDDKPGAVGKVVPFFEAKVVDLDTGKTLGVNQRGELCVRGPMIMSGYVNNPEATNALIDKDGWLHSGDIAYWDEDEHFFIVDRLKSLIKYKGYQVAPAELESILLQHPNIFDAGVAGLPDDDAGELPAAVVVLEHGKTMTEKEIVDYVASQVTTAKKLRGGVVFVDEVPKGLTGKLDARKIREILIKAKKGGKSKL
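Biochemical qHTS of compounds, final roughly 60 µM downward over six points, against 10 nM purified firefly luciferase using Km concentrations of substrates (10 uM D-luciferin, 10 uM ATP) in Tris acetate pH 7.5 buffer; luminescence output.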
NPC1 prom act = qHTS Assay for NPC1 Promoter Activators; Huh7 NPC1 promoter luciferase reporter, 24 h; Potency, µM (doses to about 9.22 µM), usual class: activators; hit rate 2.4% among 320,000; AID 485313, 2010; also: nearly all actives have a fitted effect of over 60% in size
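Cells: Huh7 expressing luciferase under the NPC1 promoter, 1500/well. Seeded 2 h, compound added, incubated 24 h at 37 °C. Luciferase reagent, 10 min ambient, then luminescence.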
ELG1 genotox = qHTS screen for small molecules that induce genotoxicity in human embryonic kidney (HEK293T) cells expressing luciferase-tagged ELG1; AID 504466, 2011; hit rate 1.3% among 330,000; HEK293T ELG1-luciferase reporter, luminescence, 16 h; Potency, µM (series often up to 46 µM), usual class: activators; also: nearly all actives have a fitted effect of over 60% in size
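DMSO vehicle served as control against compound-treated ELG1-luciferase HEK293T cells; exposure lasted 16 hr at 37 °C and 5% CO2, followed by ONE-Glo luminescence detection after 30 min.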
SMN2 splice up = qHTS Assay for Enhancers of SMN2 Splice Variant Expression; AID 1458, 2008; Potency, µM (series often up to 46.1 µM), most hits filed as activators; hit rate 2.8% among 210,000; HEK293 SMN2-luciferase splicing reporter, luminescence, 30-36 h; also: nearly all actives have a fitted effect of over 55% in size
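qHTS luciferase splicing reporter: luminescence rises when SMN2 exon 7 is included in transfected HEK293 cells. Compound exposure lasted 30-36 h at 37C, with 4.5 mM final sodium butyrate as control, followed by a ONE-Glo read.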
A number is an active result; n = inactive; u = inconclusive; x = no result given; [ ] = another dose, or the depositor's remark. In the library only some 7.4% were active in any assay of this set; here they are far more common. Calls follow the shape of the dose curve; as a rule, active = well fitted curve in the direction sought with a large enough effect; inconclusive = small, poorly fitted or top-dose-only effect, or another doubt; inactive = no such curve, though single readings can be large; an effect the other way counts as inactive or inconclusive.

SMILES	Rab9 prom act	Luc counter	FLuc counter	NPC1 prom act	ELG1 genotox	SMN2 splice up
COc1cccc(C(=O)/C=C/c2ccc(OCC#N)c(OC)c2)c1	n	n	u	n	n	n[1.84 µM]
CC(=O)Nc1ccc2nc(-c3ccccc3)cn2c1	1.1µM	n	2.1µM	1µM	5.8µM	2.5µM
Cc1nc2cc3ccccc3cc2c(=O)[nH]1	u	n	13µM	u	u	u
O=C(/C=C/c1ccccc1Cl)Nc1ccc(Cl)cn1	1.1µM	x	n	u	u	x
O=C(Nc1nc(-c2ccc(-c3ccccc3)cc2)cs1)C1CCCO1 (stereo not drawn)	n	n	8.49µM	n	n	n
CC(C)CC(=O)NNC(=S)Nc1ccc(S(N)(=O)=O)cc1	n	n	n	n	n	n
CCOC(=O)C1CCCN(C(=O)c2cc(-c3ccc(F)cc3)nc3ccccc23)C1 (stereo not drawn)	n	n	15.1µM	n	n	n
COc1cc(OC)cc(C(=O)Nc2ccc(-c3nc4cc(C(C)C)ccc4o3)cc2)c1	x	x	11µM	x	x	n
N/C(=N\OC(=O)c1ccc2ccccc2c1)c1ccncc1	1.4µM	n	1.9µM	1.3µM	4.6µM	x
Cc1nnc2n(-c3ccccc3)c(=O)c3c4c(sc3n12)CC(C)CC4 (stereo not drawn)	n	n	n	n	n	22µM
CCCCc1ccc(NC(=O)C2CCCO2)cc1 (stereo not drawn)	2.24µM	n	13.5µM	1.58µM	u	10µM
CCCCn1c(N)c(N(CCOC)C(=O)c2ccco2)c(=O)[nH]c1=O	n	x	n	n	n	x
NC(=O)N[C@H](CC(=O)O)C(=O)O	x	n[7.66 µM]	x	x	x	n[9.22 µM]
O=C(O)c1ccc(N/N=C/c2ccc(-c3cccc(Cl)c3)o2)cc1	0.32µM	x	2.7µM	0.45µM	u	x
CCc1ccc(NC(=O)C(=O)N/N=C(\C)CC(=O)Nc2ccc(OC)cc2)cc1	n	n	u	n	n	n
Cc1cccc(-c2nc(C#N)c(NCC3CCCO3)o2)c1 (stereo not drawn)	2.51µM	x	12µM	2.82µM	u	x
COc1ccc(N=C2NC(=O)S/C2=C\c2ccc(N(C)C)cc2)cc1	u	n	21µM	u	u	u
O=C(O)[C@H]1CCCN1	x	x	x	x	x	n
COc1ccc2c(Cl)c(C(=O)N/N=C3\CCCC(=O)C3)sc2c1	u	n	17µM	n	n	u
CCc1ccc(-c2cn3nc(CC)sc3n2)cc1	x	x	0.6µM	x	x	n
CC(C)Cc1nnc(NC(=O)CSc2nc(-c3ccccc3)cc(=O)[nH]2)s1	n	x	12µM	n	n	x
COc1ccc(/C=C2/SC(=S)N(CCC(=O)O)C2=O)cc1	n	n	5.36µM	n	n	n
CC(C)(C)C1CCc2c(sc(NC(=O)Cn3nnc(-c4ccccc4F)n3)c2C#N)C1 (stereo not drawn)	x	x	u	x	x	n
COCCNC(=O)c1cn(CCOC)c(=O)c2c1c1ccccc1n2C	n	x	n	n	n	x
COc1ccc(NC(=O)Nc2cnccn2)cc1OC	n	x	n	n	n	x
SMILES	Rab9 prom act	Luc counter	FLuc counter	NPC1 prom act	ELG1 genotox	SMN2 splice up
Cn1c(CNC(=O)c2ccco2)nnc1SCCOc1ccccc1	n	x	n	n	n	x
N#CCSc1nc2[nH]ncc2c(=O)n1-c1ccccc1Br	0.316µM	10µM	0.135µM	u	u	x
COCCCN=C1NN=C(c2cc(C)n(-c3ccccc3)c2C)CS1	1.3µM	n	4.3µM	u	u	n
O=C(O)c1ccc(/C=C(\c2nc3ccccc3[nH]2)c2nc3ccccc3s2)cc1	n	x	15µM	n	n	x
Cc1ccc(S(=O)(=O)N2CCNC(=O)CC2)cc1	n	n	n	n	n	n
CC(C)N(C(=O)COC(=O)CNC(=O)c1ccc(Br)cc1)c1ccccc1	n	n	n	n	n	n
CCC(=O)Nc1ccc2c(c1)ncn2CCc1ccccc1	n[1.84 µM]	x	n	n	n	x
Nc1[nH]n(-c2ccccc2)c(=O)c1N=Nc1ccccc1	3.5µM	x	5.4µM	2.5µM	21µM	x
